{"source": "PubChem BioAssay (Tox21)", "note": "Records with an inconclusive call do not appear. A number with no mark means an inactive call. The call rests on the fitted dose curve; in most records, active means well fitted activation curve with a large enough effect in the repeat runs; inconclusive means weak or mixed curves; inactive means flat fitted curve, though single readings scatter. On the % scale 0 is the no-effect control and ±100 the full control effect."}
{"experiment": "A CellTox Green Cytotoxicity Assay to monitor cytotoxicity in HepG2 cells - 16 hour (AID 1224876); further: nearly all actives have a fitted effect of over 45% in size", "settings": "CellTox Green fluorescence; series mostly up to 76.8 µM; cytotoxicity increase: at the top concentration", "text": "National Center for Advancing Translational Sciences [NCATS]\nNIH Chemical Genomics Center [NCGC]\nU.S. Environmental Protection Agency [EPA]\nNational Institutes of Environmental Health Sciences [NIEHS]\nNational Toxicology Program [NTP]\nCell-based models are critical for drug discovery. Determining the natural cytotoxic effects resulting from test compounds is an essential research activity. A CellTox Green Cytotoxicity Assay to monitor cytotoxicity in real time of continues cell culture during 40 hours of the compound treatment was used to screen Tox21 10K library compounds in HepG2 cells. CellTox Green Cytotoxicity Assay is a nonlytic, homogeneous, biofluorescent method to measure cytotoxicity in cell culture after experimental manipulation. The assay system uses a proprietary asymmetric cyanine dye that is excluded from viable cells but preferentially stains the dead cell's DNA. […] Viable cells produce no appreciable increases in fluorescence. Therefore, the fluorescence signal produced by the binding interaction with dead cell DNA is proportional to cytotoxicity.\nThe mixture of HepG2 cell suspension and reagents were dispensed at 600cells/6 ul/well in 1536-well tissue culture treated black solid bottom plates using a Multidrop dispenser. After the assay plates were incubated at a 37 C/5% CO2 incubator for 5 hours, 23 nL of compounds dissolved in DMSO, positive and negative controls was transferred to the assay plate by a pintool work station. The plates were incubated at 37 C for 40 hours. The fluorescence intensity were measured at 0h, 8h, 16h, 24h, 32h and 40h time points using ViewLux plate reader during compound treatment."}
{"smiles": "CCCCCCCCN(C)C", "cytotoxicity increase": "-9.25%"}
{"smiles": "CC(C)CCCCCCOC(=O)c1ccc(C(=O)OCCCCCCC(C)C)c(C(=O)OCCCCCCC(C)C)c1", "cytotoxicity increase": "0.39%"}
{"smiles": "Nc1ccc(C(=O)N2CC3CC(CN(Cc4ccccc4)C3)C2)cc1", "cytotoxicity increase": "-10.8% [at 35.3 µM]"}
{"smiles": "O=C(Cl)c1ccc([N+](=O)[O-])cc1", "cytotoxicity increase": "3.06%"}
{"smiles": "C1=Cc2ccccc2C1", "cytotoxicity increase": "-1.69%"}
{"smiles": "C=CC[N+]1([C@H]2C[C@H]3[C@@H]4CC[C@H]5C[C@H](OC(C)=O)[C@@H](N6CCCCC6)C[C@]5(C)[C@H]4CC[C@]3(C)[C@H]2OC(=O)CC)CCCCC1", "cytotoxicity increase": "-12% [at 35.3 µM]"}
{"smiles": "CCCCOCCOCCOCCOCCO", "cytotoxicity increase": "-2.85%"}
{"smiles": "CC1=CCC(C(C)C)C=C1", "note": "(stereo not given)", "cytotoxicity increase": "-2.64%"}
{"smiles": "O=C(c1ccc(O)cc1)c1ccc(O)cc1", "cytotoxicity increase": "-4.34%"}
{"smiles": "C=C(C)C(=O)OCCOc1ccccc1", "cytotoxicity increase": "13.8%"}
{"smiles": "COCCOCCOCCOCCOC", "cytotoxicity increase": "-2.28%"}
{"smiles": "NCc1ccccc1", "cytotoxicity increase": "1.26%"}
{"smiles": "CC(C)(C)c1ccc(OCC2CO2)cc1", "note": "(stereo not given)", "cytotoxicity increase": "13.1%"}
{"smiles": "O=C(Nc1ccccc1)OCC(CN1CCCCC1)OC(=O)Nc1ccccc1", "note": "(stereo not given)", "cytotoxicity increase": "27.4% [at 35.3 µM]"}
{"smiles": "COc1ccc2[nH]c(S(=O)Cc3ncc(C)c(OC)c3C)nc2n1", "note": "(stereo not given)", "cytotoxicity increase": "-9.41% [at 35.3 µM]"}
{"smiles": "O=C(O)Cn1c(C(=O)Nc2nc(-c3ccccc3Cl)cs2)cc2ccccc21", "cytotoxicity increase": "11.2% [at 35.3 µM]"}
{"smiles": "CCOC(=O)C1=NN(c2ccccc2)C(=O)C1", "cytotoxicity increase": "-11.8%"}
{"smiles": "N#Cc1cc2ccccc2c2ccccc12", "cytotoxicity increase": "-10.8%"}
{"smiles": "O=C(O)Cc1sc(-c2ccccc2)nc1-c1ccc(Cl)cc1", "cytotoxicity increase": "6.22% [at 35.3 µM]"}
{"smiles": "CCN(CC)CCOc1ccc2c(c1)C(=O)c1cc(OCCN(CC)CC)ccc1-2", "cytotoxicity increase": "18.8% [at 35.3 µM]"}
{"smiles": "CCOc1ccc(NC(=O)CC(C)=O)cc1", "cytotoxicity increase": "-13.7%"}
{"smiles": "CCOc1nc2cccc(C(=O)O)c2n1Cc1ccc(-c2ccccc2-c2nn[nH]n2)cc1", "cytotoxicity increase": "-8.55% [at 35.3 µM]"}
{"smiles": "CN1CCN(C2=Nc3cc(Cl)ccc3Nc3ccccc32)CC1", "cytotoxicity increase": "16.4% [at 35.3 µM]"}
{"smiles": "CC(=O)N(O)CCCCCNC(=O)CCC(=O)N(O)CCCCCNC(=O)CCC(=O)N(O)CCCCCN", "cytotoxicity increase": "0.128% [at 35.3 µM]"}
{"smiles": "COC(=O)C(C)=O", "cytotoxicity increase": "-7.62%"}
{"smiles": "CC(=O)/C=C/C1C(C)=CCCC1(C)C", "note": "(stereo not given)", "cytotoxicity increase": "-4.12%"}
{"smiles": "CC(C)(C)c1cc(CCC(=O)OCC(COC(=O)CCc2cc(C(C)(C)C)c(O)c(C(C)(C)C)c2)(COC(=O)CCc2cc(C(C)(C)C)c(O)c(C(C)(C)C)c2)COC(=O)CCc2cc(C(C)(C)C)c(O)c(C(C)(C)C)c2)cc(C(C)(C)C)c1O", "cytotoxicity increase": "-6.01% [at 35.3 µM]"}
{"smiles": "CC(C)c1ccccc1C(C)C", "cytotoxicity increase": "3.09%"}
{"smiles": "CCN(CCO)CCCC(C)Nc1ccnc2cc(Cl)ccc12", "note": "(stereo not given)", "cytotoxicity increase": "19.7% [at 6.97 µM]"}
{"smiles": "CCCCCC/C=C/C=O", "cytotoxicity increase": "0.209%"}
{"smiles": "Nc1ccc(C(=O)Nc2ccccc2N)cc1", "cytotoxicity increase": "-21.6% [at 35.3 µM]"}
{"smiles": "CC(C)(C)c1cc(CO)cc(C(C)(C)C)c1O", "cytotoxicity increase": "1.3%"}
{"smiles": "C=CC(C)(CCC=C(C)C)OC(=O)c1ccccc1", "note": "(stereo not given)", "cytotoxicity increase": "-7.9%"}
{"smiles": "CCCCCC(CO)CCC", "note": "(stereo not given)", "cytotoxicity increase": "-6.63%"}
{"smiles": "CC(=O)CC(=O)c1ccccc1", "cytotoxicity increase": "0.611%"}
{"smiles": "CCOC(=O)CC(=O)c1cc(F)c(Cl)nc1Cl", "cytotoxicity increase": "-12.5%"}
{"smiles": "CC(=O)c1ccc2c(c1)[C@H](NC(=O)c1ccc(F)cc1)[C@@H](O)C(C)(C)O2", "cytotoxicity increase": "-3.46%"}
{"smiles": "CC(C)(Oc1ccc(Cl)cc1)C(=O)OCCCOC(=O)C(C)(C)Oc1ccc(Cl)cc1", "cytotoxicity increase": "-6.73% [at 35.3 µM]"}
{"smiles": "CC(=O)[C@@]1(O)CC[C@H]2[C@@H]3C[C@H](C)C4=CC(=O)CC[C@]4(C)[C@H]3CC[C@@]21C", "cytotoxicity increase": "1.74% [at 35.3 µM]"}
{"smiles": "N#CCc1cccc(C(F)(F)F)c1", "cytotoxicity increase": "3.43%"}
